Hits are enriched below; roughly 6.5% of the tested compounds scored in any of these assays.
IL-1B inflam inh: blocks inflammasome-driven IL-1 beta release; activity change, % at 57.5 µM; AID 743279; 4.7% of 360,000 active; THP-1 LPS/ATP IL-1B secretion, AlphaLISA, 16 h; hits give low values; in the data active = activity change below about -50%; inconclusive = mostly about -30% to -49%
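Secreted IL-1B measured by AlphaLISA bead assay after 16 h compound exposure of THP-1 cells; compounds (final up to 57.5 uM) added 1 h before LPS (250 ng/mL) and ATP (1.25 mM) stimulation; lower signal means less secretion.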
HT1080 IDH1KD tx: HT-1080 IDH1 knockdown cell toxicity (counter line); HT-1080 IDH1 knockdown viability, ATP luminescence, 48 h; Potency, µM (titrated, usually from 46.1 µM), hits mostly cytotoxic; 2% of 360,000 active; AID 686971
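Luminescent ATP read-out (CellTiter-Glo, 10 min at room temperature) after 48 h compound exposure at 37 °C gave viability of IDH1-knockdown HT-1080 cells. Activity was normalised to DMSO and cell-free wells, then fitted as concentration-response curves.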
HepG2 viability: kills HepG2 cells in TGF-b inhibitor counter-screen | 0.76% of 410,000 active | HepG2 CAGA-GFP viability, ATP luminescence, 18 h | Potency, µM (titrated, usually from 46.1 µM), usual class: cytotoxic
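HepG2 CAGA-GFP cells (1000/well, DMEM with 1% FBS) received compound, then TGF-beta at 500 pg/mL final, and were incubated 18 hours at 37 degrees C. Viability was read by CellTiter-Glo luminescence. Media-only wells were set as complete cell-killing and DMSO as no toxicity.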
TGFb SMAD3 inh: inhibitors of TGF-b signaling; HepG2 CAGA-GFP TGF-b/SMAD3 reporter, GFP fluorescence, 18 h; TGF-beta stimulated, 500 pg/mL final; Potency, µM (series often up to 46.1 µM), most hits filed as inhibitors; 1.2% of 410,000 active; also: nearly all actives have a fitted effect of over 65% in size
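Smad-responsive CAGA-GFP expression was quantified in HEPG2 cells exposed to compounds and 500 pg/mL final TGF-beta for 18 h at 37 degrees C; unstimulated wells defined full inhibition.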
Giardia kill: Giardia lamblia killing | activity change, % at 7.66 µM, hits read low | 0.15% of 340,000 active | Giardia lamblia trophozoite viability; in the data active = activity change below about -80%; inconclusive = between about -30% and that limit;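 also: parasites exposed to compound for two days anaerobically before the ATP read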
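Anaerobic 48 hrs incubation at 37 deg C of 100 trophozoites/well with test compounds; ATPLite 1-Step luminescence, 15-30 min RT, reports cellular ATP as viability.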
HT1080-NT tox: kills 2HG-producing HT-1080-NT fibrosarcoma cells. HT-1080-NT fibrosarcoma viability, CellTiter-Glo ATP luminescence, 48 h. 1.6% of 360,000 active. Potency, µM (titrated, usually from 46.1 µM), usual class: cytotoxic;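 also: NT is the 2HG producing partner of a matched IDH1 knockdown line; nearly all actives have a fitted effect of over 55% in size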
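Compounds were tested in concentration-response format on HT-1080-NT cells for 48 hours at 37 degrees C. Cell viability came from CellTiter-Glo luminescence; curves were classified by r2, response magnitude and activity.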
Hits are given with their value; 0 = inactive; ? = inconclusive; - = no result given; ! = not active in a repeat; [ ] = remark or other dose. Unless noted, calls follow the shape of the dose curve; as a rule, active = well fitted curve in the direction sought with a large enough effect; inconclusive = small, poorly fitted or top-dose-only effect, or another doubt; inactive = no such curve, though single readings can be large; an effect the other way counts as inactive or inconclusive.

SMILES	IL-1B inflam inh	HT1080 IDH1KD tx	HepG2 viability	TGFb SMAD3 inh	Giardia kill	HT1080-NT tox
COc1ccccc1C#CC1=CC(=O)C[C@H](c2ccc(F)cc2)C1	-58	0	0	?	-	?
COc1cccc(C2NC(=O)NC(C)=C2C(=O)OCC2CCCCC2)c1 (stereo unspecified)	0	0	0	0	0	0
O=C(CC1Sc2ccccc2NC1=O)NNc1cc(Cl)ccc1Cl (stereo unspecified)	0	?	0	0	0	?
Cc1c(-c2cccc(Cl)c2)nc2ccccc2c1C(=O)OCC(=O)Nc1ccc2c(c1)OCO2	-59	?	0	?	0	0
O=C(Cc1ccc(F)cc1)N[C@@H]1c2ccccc2CC[C@@H]1OCc1ccccc1	0	0	0	0	0	0
CCN(C(=O)COC(=O)c1cccc2ccccc12)c1c(N)n(Cc2ccccc2)c(=O)[nH]c1=O	?	0	0	0	0	0
Cc1nc2ccccn2c1-c1csc(NCc2ccco2)n1	?	0	0	0	0	0
O=C1[C@H](Cc2ccccc2)NC/C=C\C[C@@H](c2ccc(Cl)cc2)N1Cc1ccccc1	-	-	8.91µM	?	-	-
OCc1cn(-c2ccccc2)nc1-c1ccc(-c2nn(-c3ccccc3)cc2CO)cc1	0	0	0	0	0	0
O=C(CCS(=O)(=O)c1ccccc1)Nc1nc(-c2cccs2)cs1	-74	0	0	?	0	0
COc1c(O[C@@H]2O[C@H](CO)[C@@H](O)[C@H](O)[C@H]2O)cc2c(c1OC)-c1ccc(SC)c(=O)cc1C(NC(C)=O)CC2 (stereo partly specified)	0	?	0	0	0	?
CCCCCCOc1ccc(C(=O)O)cc1	0	0	0	0	0	0
CN(C)c1ccc(/C=N/NC(=O)CN(c2cccc(Cl)c2)S(C)(=O)=O)cc1Br	-50	?	0	?	0	?
Cc1cccc(Oc2ccc(Cl)cc2N)c1	0	0	20µM	0	0	0
O=C(c1ccc(OCCN2CCCCC2)cc1)c1c(-c2ccc(O)cc2)sc2cc(O)ccc12	0	21µM	14µM!	?	0	21µM
CCOC(=O)N1CCN(C(=O)C2CCN(Cc3ccc(O)c(OCC)c3)CC2)CC1	0	0	0	0	0	0
COc1ccc(-c2n(Cc3ccccc3)c3ccccc3[n+]2Cc2ccccc2)cc1	-87	5.8µM	0	7.9µM	0	4.6µM
Cc1ccc(S(=O)(=O)c2nc(Nc3ccccc3)sc2Cl)cc1	0	0	0	?	0	0
Cc1ccc([N+](=O)[O-])c(NC(=O)COC(=O)CCNS(=O)(=O)c2cccs2)c1C	0	0	0	0	-	0
CC1(C)Cc2c(cnn2-c2ccc(F)cc2)C(NC(=O)CCn2cncn2)C1 (stereo unspecified)	0	0	0	?	0	0
COc1ccc2c(c1)OC[C@H]1[C@H]2N2C(=O)c3ccccc3NC(=O)[C@@]2(C)[C@H]1c1ccccc1	-78	?	0	?	0	?
Cc1ccc(NC(=O)Cn2nnc(-c3ccccc3NC(=O)c3cccs3)n2)cc1	0	1.2µM	0	0	0	1.2µM
CCc1nnc(NC(=O)C2CSC3(C)CCC(=O)N23)s1 (stereo unspecified)	0	0	0	0	0	0
C[C@@H]1COC(=O)[C@H](Cc2ccc(F)cc2)C/C=C\C[C@@H](CC(=O)N[C@H](CO)Cc2ccccc2)C(=O)N1	0	0	0	?	0	0
CCN(C)C1CN(Cc2cn(Cc3ccc(OC)cc3)nn2)S(=O)(=O)C1 (stereo unspecified)	0	0	-	-	-	0
SMILES	IL-1B inflam inh	HT1080 IDH1KD tx	HepG2 viability	TGFb SMAD3 inh	Giardia kill	HT1080-NT tox
COc1ccc(NS(=O)(=O)c2cc(-c3nnnn3C)ccc2OC)cc1	0	0	0	0	0	0
CN(C)S(=O)(=O)c1ccc(C(=O)Nc2nnc(-c3ccco3)o2)cc1	0	0	0	0	0	0
CCOC(CNc1ncnc2sc(-c3ccccc3)cc12)OCC	0	0	0	0	0	0
CCCOc1ccc(/C=C/c2c([N+](=O)[O-])c(=O)n(C)c(=O)n2C)cc1	-77	0	0	0	0	0
NC1=NC(=Nc2ccc(S(N)(=O)=O)cc2)c2ccccc21	0	0	0	0	0	0
CCCC(=O)N1CCN(c2nnc(-c3ccccc3)c3ccccc23)CC1	-51	0	0	0	0	0
N#CC1c2ccccc2C=CN1C(=O)N(c1ccccc1)c1ccccc1 (stereo unspecified)	-97	?	11µM	8.9µM	0	?
